The test can be described thus: NCI Yeast Anticancer Drug Screen. Data for the rad50 strain (AID 155).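 Also: 0% = growth of vehicle-only cultures of the same strain.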 The note with it: S. cerevisiae rad50 strain growth inhibition, hits give high values. The method, then: Growth inhibition of yeast strains with defined genetic alterations is measured as a screen for potential anti-cancer activity. Selected strains with alterations in DNA damage repair or cell cycle control were exposed to compounds and growth inhibition was measured relative to vehicle treated controls. The strain used in this assay is rad50

[1] abbreviates: at 5.0 µM (retest, dose inferred, filed as 0.5).
Setting [2] is: at 50.0 µM (retest, dose inferred, filed as 5.0).

SMILES strings stand for the structures. About 79,000 compounds went through this panel and 15% of them were active in at least one assay; those are over-represented in the sample as a whole. Unmarked numbers belong to inactive results. Active and inactive are the calls of the source. Rule as the data show it: active = growth inhibition above about 70%; inactive = the rest.

Turning to `CCOC(=O)C1([Se]c2ccccc2)CCCC1=O` (configuration not stated), the growth inhibition was 17% (at 1.2 µM); 15% (at 3.7 µM); 16% under setting [1]; 23% (at 11.0 µM); 44% (at 33.0 µM); 63% under setting [2]. The growth inhibition by setting is: (at 50.0 µM) 84.2% (active); (at 100.0 µM) 92% (active).
Turning to `c1ccc(N=c2nc(N3CCOCC3)ss2)cc1`, the growth inhibition by setting is: (at 1.2 µM) -6%; (at 3.7 µM) 6%; under setting [1], 19%; (at 11.0 µM) 51%; (at 33.0 µM) 99% (active); under setting [2], 99% (active). Further, the growth inhibition (at 50.0 µM) is 98.6% (active) and the growth inhibition (at 100.0 µM) is 99% (active).
In the case of `CC1(C)N=C(N)N=C(N)N1c1cccc(N)c1.[Sn]`, the growth inhibition runs as follows: (at 1.2 µM) 5%; (at 3.7 µM) 6%; under setting [1], 24%; (at 11.0 µM) 6%; (at 33.0 µM) 24%; under setting [2], 36%. Also, the growth inhibition is 9.35% (at 50.0 µM) and 36% (at 100.0 µM).
Turning to `C[C@@]12CCC(=O)C=C1CC[C@H]1C2=CC[C@]2(C)C1CC[C@@]2(C)O` (some centres not stated), the growth inhibition was 1% (at 1.2 µM); 7% (at 3.7 µM); 27% under setting [1]; 5% (at 11.0 µM); 63% (at 33.0 µM); 60% under setting [2]. Further, the growth inhibition (at 50.0 µM) is 74.2% (active) and the growth inhibition (at 100.0 µM) was 85% (active).
With `CCCCN(CC)CC(C(C)=O)c1c(O)c2ccccc2oc1=O` (configuration not stated), the growth inhibition reads like this: under setting [1], 8%; under setting [2], 22%; (at 50.0 µM) 66.8%.
On to `[Cl][Sn]([c]1ccccc1)[c]1ccccc1`, for which the growth inhibition is, setting by setting: under setting [1], 41%; under setting [2], 93% (active); (at 50.0 µM) 80.8% (active).
As to `COC1OC(COC(C)=O)C(OC(C)=O)C(OC(C)=O)[C]1(OC(C)=O)[Hg][O]C(C)=O` (configuration not stated), the growth inhibition by setting is: under setting [1], 99% (active); under setting [2], 99% (active); (at 50.0 µM) 99.3% (active).
In the case of `C/C(=N\O)C(CN(C)C)C(c1ccccc1)c1c(O)c2ccccc2oc1=O` (configuration not stated), the growth inhibition by setting is: under setting [1], 25%; under setting [2], 25%; (at 50.0 µM) 76.5% (active).
Turning to `CC(Br)c1ccccc1` (configuration not stated), the growth inhibition reads like this: under setting [1], 1%; under setting [2], 17%; (at 50.0 µM) 50.2%.

The values are drawn from PubChem BioAssay (NCI).
